Assay results as given in PubChem BioAssay AID651774 (Broad Institute, 2012).
Measured potencies and affinities stand elsewhere. Values without a mark were called inactive. Activity calls are given as the source filed them. How the calls were made is not given here.

Test: HeLa cell viability loss – 24 h, dry powder, cytotoxicity control, dose response (AID 651774)
Conditions: CellTiter-Glo ATP luminescence; series mostly up to 35 µM; activity change, negative = cytotoxicity: at the top concentration
With `CCn1nnc(NCc2ccccc2)n1` the “activity change, negative = cytotoxicity” value was 14%.
In the case of `O=C(Cc1ccc(-c2ccccc2)cc1)N1CCC1`, the “activity change, negative = cytotoxicity” value is reported as 0.175%.
With `CCNC(=O)Cc1ccc(-c2ccccc2)cc1` the “activity change, negative = cytotoxicity” value was -6.05%.
With `O=C(CCc1ccc(-c2ccccc2)cc1)NC1CCCC1` the “activity change, negative = cytotoxicity” value was -9.26%.
In the case of `O=C(Cc1ccc(-c2ccccc2)cc1)N1CC(F)(F)C1`, the “activity change, negative = cytotoxicity” value is reported as 1.81%.
For `CCn1nnnc1NCc1ccc(C(F)(F)F)cc1`, the “activity change, negative = cytotoxicity” value was -7.68%.
For `CCn1nnc(NCc2ccc(C(F)(F)F)cc2)n1`, the “activity change, negative = cytotoxicity” value was -1.34%.
With `CCn1nnc(NCc2ccc(C(C)C)cc2)n1` the “activity change, negative = cytotoxicity” value was -5.76%.
With `O=C(Cc1ccc(-c2ccccc2)cc1)NC1CCC1` the “activity change, negative = cytotoxicity” value was 8.77%.
With `c1ccc(CNc2nn[nH]n2)cc1` the “activity change, negative = cytotoxicity” value was -14.7%.
For `O=C(Cc1ccc(-c2ccccc2)cc1)NC1CCCC1`, the outcome was “inactive”.
For `O=C(Cc1cccc(F)c1)NC1CCCC1`, the “activity change, negative = cytotoxicity” value was -2.5%.
In the case of `CC(C)c1ccc(CNc2nnn(C)n2)cc1`, the “activity change, negative = cytotoxicity” value is reported as 2.58%.
With `CCC(C)NC(=O)Cc1ccc(-c2ccccc2)cc1` (centres undefined) the “activity change, negative = cytotoxicity” value was -13.7%.
In the case of `O=C(Cc1ccccc1)NC1CCCC1`, the “activity change, negative = cytotoxicity” value is reported as 10.9%.
For `O=C(Cc1ccccc1OC(F)(F)F)NC1CCCC1`, the “activity change, negative = cytotoxicity” value was -4.41%.
For `CC(C)n1nnc(NCc2ccc(N3CCCC3)cc2)n1`, the “activity change, negative = cytotoxicity” value was -7.91%.
For `O=C(Cc1cccc(-c2ccccc2)c1)NC1CCCC1`, the “activity change, negative = cytotoxicity” value was -4.43%.
In the case of `Cc1cccc(CC(=O)NC2CCCC2)c1`, the “activity change, negative = cytotoxicity” value is reported as -17.9%.
For `CCn1nnnc1NCc1ccc(N2CCCC2)cc1`, the outcome was “inactive”.
In the case of `O=C(Cc1ccc(-c2ccncc2)cc1)NC1CCCC1`, the “activity change, negative = cytotoxicity” value is reported as -0.196%.
For `CS(=O)(=O)c1ccc(CC(=O)NC2CCCC2)cc1`, the “activity change, negative = cytotoxicity” value was 0.072%.
In the case of `CN1CCN(C(=O)Cc2ccc(-c3ccccc3)cc2)CC1`, the “activity change, negative = cytotoxicity” value is reported as 9.96%.
For `O=C(Cc1ccc(-c2ccccc2)cc1)NC1CCNCC1`, the “activity change, negative = cytotoxicity” value was -0.852%.
